PubChem BioAssay AID652192 (Johns Hopkins Ion Channel Center, 2013)
Entries with a potency or affinity are not part of this list. The source made the active and inactive calls.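 How the source made its calls: active means peak inhibition of the KCNQ2 potassium channel over 30% at some tested dose, with a fitted dose response curve; inactive means no inhibition at any dose, or no curve fitted.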

Target: Potassium voltage-gated channel subfamily KQT member 2 (Rattus norvegicus) (UniProt O88943)
Assay: KCNQ2 channel inhibition, SAR follow-up, selectivity assay for TASK1 inhibitor project, cell-based, FluxOR thallium flux, concentration-response (AID 652192)
Conditions: KCNQ2 cell line, FluxOR thallium flux fluorescence; series mostly up to 30 µM

Potassium voltage-gated channel subfamily KQT member 2 (Rattus norvegicus), sequence (O88943 whole entry, looked up): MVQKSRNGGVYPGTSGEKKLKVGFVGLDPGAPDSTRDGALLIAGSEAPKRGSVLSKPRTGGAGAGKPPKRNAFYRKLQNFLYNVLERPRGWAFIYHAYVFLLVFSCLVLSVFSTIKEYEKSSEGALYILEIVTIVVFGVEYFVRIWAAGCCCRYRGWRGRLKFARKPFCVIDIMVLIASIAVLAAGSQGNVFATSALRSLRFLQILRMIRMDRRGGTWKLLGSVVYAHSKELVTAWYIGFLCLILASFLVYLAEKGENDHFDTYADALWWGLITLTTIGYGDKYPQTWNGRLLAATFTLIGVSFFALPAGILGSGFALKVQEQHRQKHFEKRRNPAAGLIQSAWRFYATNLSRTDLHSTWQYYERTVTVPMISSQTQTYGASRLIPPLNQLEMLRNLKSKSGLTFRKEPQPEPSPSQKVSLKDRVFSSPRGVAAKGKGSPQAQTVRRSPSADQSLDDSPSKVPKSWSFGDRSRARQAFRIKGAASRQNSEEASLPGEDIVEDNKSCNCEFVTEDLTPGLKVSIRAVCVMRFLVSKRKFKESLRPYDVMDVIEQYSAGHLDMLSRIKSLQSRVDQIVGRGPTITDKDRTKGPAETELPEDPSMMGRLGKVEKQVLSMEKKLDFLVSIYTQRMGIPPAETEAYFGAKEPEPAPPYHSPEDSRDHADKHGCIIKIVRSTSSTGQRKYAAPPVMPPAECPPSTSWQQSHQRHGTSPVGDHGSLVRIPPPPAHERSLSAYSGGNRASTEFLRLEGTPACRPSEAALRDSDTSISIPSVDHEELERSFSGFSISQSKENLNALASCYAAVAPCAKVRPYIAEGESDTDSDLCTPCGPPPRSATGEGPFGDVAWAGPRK

outcome, inactive:
CCOc1ccccc1C(=O)Nc1cccc(NC(=O)c2ccccc2OC)c1
Cc1cccc(C(=O)Nc2cccc(NC(=O)c3cccc(C(F)(F)F)c3)c2)c1
Cc1cccc(C(=O)Nc2cccc(NC(=O)c3ccccc3OCC(C)C)c2)c1
CCOc1ccccc1NC(=O)c1cccc(NC(=O)c2ccccc2OC)c1
CCOc1ccccc1NC(=O)c1cccc(NC(=O)C2CC2)c1
O=C(Nc1cccc(NC(=O)c2ccc(F)cc2)c1)c1ccccc1
Cc1cccc(C(=O)Nc2cccc(NC(=O)c3ccccc3C(F)(F)F)c2)c1
CCOc1ccccc1NC(=O)c1cccc(NC(=O)c2cccc(C(F)(F)F)c2)c1
O=C(Nc1cccc(NC(=O)C2CCCCC2)c1)c1ccccc1
COc1ccccc1C(=O)Nc1cccc(NC(=O)c2ccccc2OC(F)(F)F)c1
O=C(Nc1cccc(NC(=O)c2ccsc2)c1)c1ccccc1
CCOc1ccccc1NC(=O)c1cccc(NC(=O)c2cccc(OC)c2)c1
CCOc1ccccc1NC(=O)c1cccc(NC(=O)c2ccc(OC)cc2)c1
Cc1ccc(C(=O)Nc2cccc(NC(=O)c3ccccc3)c2)cc1
Cc1cccc(C(=O)Nc2cccc(NC(=O)c3cccc(Cl)c3)c2)c1
Cc1cccc(C(=O)Nc2cccc(NC(=O)c3ccc(N(C)C)cc3)c2)c1
COc1cccc(C(=O)Nc2cccc(NC(=O)c3ccccc3)c2)c1
Cc1cccc(C(=O)Nc2cccc(NC(=O)C3CCCCC3)c2)c1
Cc1cccc(C(=O)Nc2ccccc2NC(=O)c2ccccc2)c1
Cc1cccc(S(=O)(=O)Nc2cccc(NC(=O)c3ccccc3)c2)c1
COc1ccccc1C(=O)Nc1cc(NC(=O)c2ccccc2C(C)C)ccc1F
O=C(Nc1cccc(NC(=O)c2ccc(C(F)(F)F)cc2)c1)c1ccccc1
Cc1cccc(C(=O)Nc2cccc(NC(=O)c3ccccc3C)c2)c1
CC(C)Oc1ccccc1C(=O)Nc1cccc(NC(=O)c2ccccc2OC(F)(F)F)c1
COc1cccc(OC)c1C(=O)Nc1cccc(NC(=O)c2cccc(C)c2)c1
Cc1cccc(C(=O)Nc2cccc(NC(=O)c3ccccc3OC(F)(F)F)c2)c1
COc1ccccc1C(=O)Nc1cc(NC(=O)c2cccc(C)c2)ccc1F
Cc1cccc(C(=O)Nc2cccc(NC(=O)c3cccc(F)c3)c2)c1
O=C(Nc1cccc(NC(=O)c2cccs2)c1)c1ccccc1
COc1ccc(C(=O)Nc2cccc(NC(=O)c3ccccc3)c2)cc1
COc1ccccc1NC(=O)c1cccc(NC(=O)CC2CCCC2)c1
CCCC(=O)C1CCN(c2ncnc3c2CN(C(=O)c2ccc(-c4ccccc4)cc2)CC3)CC1
CCOc1ccccc1NC(=O)c1cccc(NC(=O)C(C)(C)C)c1
